Laboratory results as given in PubChem BioAssay AID1745847 (National Center for Advancing Translational Sciences (NCATS), 2022).
Screen size: about 2,100 compounds; about 670 (32%) were called active. Not shown: some 50% with an inconclusive outcome. The list shows a part of the results. Values without a mark were called inactive. Calls follow the shape of the dose curve; as a rule, active = well fitted inhibition curve with a large enough effect; inconclusive = small, poorly fitted or top-dose-only effect; inactive = no such curve, though single readings can be large or run the other way.

assay: CMV-Luciferase Counterscreen for Inhibitors of ATXN expression; conditions: HEK-293 CMV-luciferase reporter, luminescence, 24 h; series mostly up to 57.5 µM; activity change, negative = inhibition: at the top concentration; also: nearly all actives have a fitted effect of over 55% in size
% is scaled to controls: 0 for no effect and ±100 for the full control effect; potency is read from the fitted curve at half-maximal effect.

For `CCN1CCN(c2ccc(S(=O)(=O)N3CCCCC3)cc2NC(=O)/C=C/c2ccc([N+](=O)[O-])cc2)CC1`, which activity change, negative = inhibition is on record?
The activity change, negative = inhibition was -17.9% [at 11.4 µM].

Which Potency does the source give for `CCCCC(=O)NC(c1ccc(OC)c(OC)c1)c1ccc2cccnc2c1O` (configuration not stated) here?
The Potency was 2.82 µM (active).

For `CNc1ccccc1C(=O)OC(C)C(=O)Nc1ccc(Cl)cn1` (configuration not stated), which activity change, negative = inhibition is on record?
The activity change, negative = inhibition was 94.6% [at 11.4 µM].

For `CCN1CCN(C(=S)c2ccc(-c3ccccc3)cc2)CC1`, which Potency is on record?
The Potency was 2 µM (active).

Which Potency does the source give for `CCCCc1ccc(NC(=O)N2CCN(c3cc(C)nc4ccccc34)CC2)c(C)c1` here?
The Potency was 12.6 µM (active).

For `COc1ccc(-c2n(CC(=O)OC3CC(C)CCC3C(C)C)c3ccccc3[n+]2C)cc1` (configuration not stated), which Potency is on record?
Its Potency is 3.16 µM (active).

With `CCCCOc1ccc(NC2=NC3(CCCC3)N=C(N)N2)cc1` as the compound, how does the “activity change, negative = inhibition” value read?
The value was -4.4%.

With `C=CCOC(=O)C1=C(C)NC(SCC)=C(C#N)C1c1ccc(Cl)cc1` (configuration not stated) as the compound, how does the Potency read?
The Potency was 20 µM (active).

With `CCCCN(C(=O)c1cccc2c(=O)c(C)c(-c3ccccc3)oc12)c1ccccc1` as the compound, how does the Potency read?
The Potency was 12.6 µM (active).

For `O=C(c1cccc(Cl)c1)c1nn(-c2ccccc2)c(=O)cc1C(F)(F)F`, which Potency is on record?
Its Potency is 25.1 µM (active).

With `CC(=NNC(=O)c1ccncc1)c1ccc2ccccc2c1O` as the compound, how does the Potency read?
The Potency was 0.794 µM (active).

With `COc1ccc(C(=O)C=CNNC(=O)c2ccc(Cl)cc2)cc1` as the compound, how does the Potency read?
The Potency was 11.2 µM (active).

With `O=C(NCc1ccco1)/C(=C/c1cccc(C(F)(F)F)c1)c1nc2ccccc2[nH]1` as the compound, how does the activity change, negative = inhibition read?
The activity change, negative = inhibition was -12% [at 11.4 µM].

Which Potency does the source give for `COc1cc(C#Cc2c(-c3cncn3C)n(C)c3ccc(-c4cnc(OC)nc4)cc23)cc(OC)c1` here?
The Potency was 3.55 µM (active).

Which Potency does the source give for `Cc1ccc(C2CC(=O)Nc3c2ccc2ccccc32)cc1[N+](=O)[O-]` (configuration not stated) here?
The Potency was 17.8 µM (active).

With `COc1cc(/C=C/C(=O)c2ccc(C)c([N+](=O)[O-])c2)cc(OC)c1O` as the compound, how does the “activity change, negative = inhibition” value read?
Its value is -13.8%.

With `CCC1(O)C(=O)OCc2c1cc1n(c2=O)Cc2cc3cc(O)ccc3nc2-1` (configuration not stated) as the compound, how does the Potency read?
The Potency was 0.891 µM (active).

Which Potency does the source give for `Cc1ccc(C(=O)N(C)CC(=O)Nc2ccc(Cl)c(C(F)(F)F)c2)cc1S(=O)(=O)N1CCCCC1` here?
Its Potency is 25.1 µM (active).

With `COc1ccc(N2C3=C(CC4=C2CC(C)(C)CC4=O)C(=O)CC(C)(C)C3)cc1` as the compound, how does the activity change, negative = inhibition read?
Its activity change, negative = inhibition is -2.52% [at 11.4 µM].

Which Potency does the source give for `CCOC(=O)c1c(SCCN2CCCCC2)n(-c2ccccc2)c(=S)n(-c2ccccc2)c1=O` here?
Its Potency is 22.4 µM (active).

With `O=C1c2cc(Cl)ccc2-c2c(O)cc(Cl)cc21` as the compound, how does the “activity change, negative = inhibition” value read?
The value was -8.29%.

With `CC1(C(=O)NCc2ccccc2Br)CCN1C(=O)Cc1ccc(-c2ccccc2)cc1` (configuration not stated) as the compound, how does the Potency read?
The Potency was 20 µM (active).

With `Cc1cc(C)cc(C(=O)N(NC(=O)Nc2ccc(Cl)cc2)C(C)(C)C)c1` as the compound, how does the Potency read?
The Potency was 22.4 µM (active).

Which Potency does the source give for `CC(C)(C)c1ccc(C(=O)N2CCCCCC2=O)cc1` here?
The Potency was 5.01 µM (active).

With `COc1ccc(Cn2c(-c3ccc(C)cc3)c[n+]3ccccc23)cc1` as the compound, how does the Potency read?
Its Potency is 1 µM (active).

For `COc1cc(C#Cc2c(-c3cncn3C)n(C)c3ccc(-c4cnc(N5CCOCC5)nc4)cc23)cc(OC)c1`, which activity change, negative = inhibition is on record?
Its activity change, negative = inhibition is -19.7% [at 11.4 µM].

Which Potency does the source give for `CCc1nc2ccc(C(=O)Nc3cccc(NS(C)(=O)=O)c3)cn2c1N(CC)Cc1cccc(Br)c1` here?
Its Potency is 31.6 µM (active).

For `c1ccc(-c2cccc(-c3ccccn3)n2)nc1`, which activity change, negative = inhibition is on record?
Its activity change, negative = inhibition is 72.5% [at 11.4 µM].

With `CN(C)CCOc1ccc(-c2c(-c3ccccc3)sc3ccccc23)cc1` as the compound, how does the Potency read?
Its Potency is 22.4 µM (active).

With `CC(C)Nc1nc(-c2ccccn2)nc(-c2ccccc2)c1C#N` as the compound, how does the “activity change, negative = inhibition” value read?
The value was -15.7%.

Which Potency does the source give for `COc1ccc2nc(C)cc(SCC(=O)N/N=C/c3ccc(O)cc3O)c2c1` here?
The Potency was 11.2 µM (active).

For `Cc1cc(C)n(-c2nc(NCCN(C)C)c3c4c(sc3n2)COC(C)(C)C4)n1`, which activity change, negative = inhibition is on record?
Its activity change, negative = inhibition is -12.1% [at 11.4 µM].

With `NC(=S)N1OC[C@@H]2COc3ccc4ccccc4c3[C@@H]21` as the compound, how does the “activity change, negative = inhibition” value read?
The value was 43.5%.

For `O=c1[nH]c(=O)n(C2C[C@H](O)[C@@H](CO)O2)cc1C(F)(F)F` (some centres not stated), which Potency is on record?
Its Potency is 2.82 µM (active).

Which activity change, negative = inhibition does the source give for `Cc1cccc(NC2=Nc3ccccc3N3C2=Nc2c(c(C)nn2-c2ccccc2)C3c2ccc(O)c(O)c2)c1` (configuration not stated) here?
The activity change, negative = inhibition was -12.9% [at 11.4 µM].

For `COc1ccccc1N1C(=O)N(C(C)=O)C2C1Nc1ccccc1N2C` (configuration not stated), which “activity change, negative = inhibition” value is on record?
Its value is -19.7%.

Which Potency does the source give for `Cc1ccc(OCC(=O)N2CCN(c3nnc(-c4ccc(C)cc4)c4ccccc34)CC2)cc1` here?
The Potency was 2.24 µM (active).

With `Nc1nc(NCCCN2CCOCC2)nc(Nc2cccc(Cl)c2)c1[N+](=O)[O-]` as the compound, how does the activity change, negative = inhibition read?
The activity change, negative = inhibition was -21.5% [at 11.4 µM].

Which “activity change, negative = inhibition” value does the source give for `CN(C)CCC(c1ccc(Br)cc1)c1ccccn1` (configuration not stated) here?
Its value is -17.1%.

For `Cc1cc(Br)c(OCc2ccc(C(=O)N/N=C3\CC4CC=CC34)cc2)c(Br)c1` (configuration not stated), which Potency is on record?
The Potency was 28.2 µM (active).

Which Potency does the source give for `CCn1c2ccccc2c2cc(/C=N/NC(=O)c3ccncc3)ccc21` here?
Its Potency is 2.82 µM (active).

For `O=C(N/N=C/c1sc(N2CCOCC2)nc1-c1ccccc1)c1ccccc1O`, which Potency is on record?
Its Potency is 12.6 µM (active).

Which Potency does the source give for `Nc1ccc(OC(=O)Nc2ccc(O)cc2)cc1` here?
The Potency was 12.6 µM (active).

With `C[C@H]1O[C@@H](O[C@H]2[C@@H](O)C[C@H](O[C@H]3[C@@H](O)C[C@H](O[C@H]4CC[C@@]5(C)[C@H](CC[C@@H]6[C@@H]5C[C@@H](O)[C@]5(C)[C@@H](C7=CC(=O)OC7)CC[C@]65O)C4)O[C@@H]3C)O[C@@H]2C)C[C@H](O)[C@@H]1O` as the compound, how does the “activity change, negative = inhibition” value read?
The value was -12%.

Which “activity change, negative = inhibition” value does the source give for `Cc1ccc(C(=O)N/C(=C\c2ccc(-c3ccc(Cl)cc3)o2)C(=O)NCCCN(C)C)cc1` here?
The value was -11.4%.

With `N#C/C(=C\c1ccc([N+](=O)[O-])o1)c1nc2ccccc2[nH]1` as the compound, how does the Potency read?
Its Potency is 22.4 µM (active).

For `CCOC(=O)Cn1cc(C(=O)c2ccco2)c2ccccc21`, which activity change, negative = inhibition is on record?
The activity change, negative = inhibition was -4.82% [at 11.4 µM].

With `O=C(/C=C/c1ccccc1)NC(=S)NNC(=O)c1cnccn1` as the compound, how does the Potency read?
The Potency was 8.91 µM (active).

With `Cc1cccc(N(CC(O)CON=C2c3ccccc3-c3ccccc32)S(C)(=O)=O)c1` (configuration not stated) as the compound, how does the Potency read?
The Potency was 25.1 µM (active).

For `Cc1ccc(C)c(N2CCN(C(=O)CCCCCn3c(=S)[nH]c4ccc(N5CCOCC5)cc4c3=O)CC2)c1`, which Potency is on record?
The Potency was 3.16 µM (active).

For `O=C(c1cnc(N2CCN(c3ccccn3)CC2)c2ccccc12)N1CCN(c2cccc(Cl)c2)CC1`, which Potency is on record?
The Potency was 6.31 µM (active).

With `CCOC(=O)c1ccccc1NC(=O)CSc1nc2ccccc2c(=O)n1CCCN1CCOCC1` as the compound, how does the Potency read?
The Potency was 17.8 µM (active).
